Source: PubChem BioAssay (National Center for Advancing Translational Sciences (NCATS))
An excerpt weighted towards active compounds, which were near 19% of everything screened.
IL-1B inflam inh: inhibitors of inflammasome signaling (IL-1 beta secretion); activity change, % at 57.5 µM; hit rate 4.7% among 360,000; THP-1 LPS/ATP IL-1B secretion, AlphaLISA, 16 h; stronger effect = lower value; in the data active = activity change below about -50%; inconclusive = mostly about -30% to -49%
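THP-1 cells pretreated 1 hr with compounds (up to 57.5 uM final), then stimulated with LPS (250 ng/mL final) plus ATP (1.25 mM final); secreted IL-1B measured by AlphaLISA after 16 hr, decreased signal indicating inhibition.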
TDP1 cell noCPT: qHTS for Inhibitors of human tyrosyl-DNA phosphodiesterase 1 (TDP1): qHTS in cells in absence of CPT; DT40 Tdp1-/- hTDP1 cells, no CPT, ATP luminescence, 48 h; Potency, µM (doses to about 46.2 µM), for inactives: at the highest dose activity change, negative = growth inhibition, hits mostly inhibitors; hit rate 15% among 420,000; also: potency is read from the fitted curve at half-maximal effect; nearly all actives have a fitted effect of over 55% in size
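Luminescent ATP content (CellTiter-Glo) served as the growth readout. Knockout chicken DT40 cells expressing human TDP1 were exposed to compounds without camptothecin for a minimum 48 hr at 37 °C.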
DT40 TDP1 CPT: DT40-hTDP1 cell growth loss with CPT. chicken DT40 Tdp1-/-;hTDP1 cells + 20 nM CPT, ATP luminescence, 48 h. Potency, µM (titrated, usually from 46.2 µM), for the others: top-dose activity change, negative = growth inhibition, usual class: inhibitors. hit rate 12% among 420,000; also: potency is read from the fitted curve at half-maximal effect; nearly all actives have a fitted effect of over 55% in size
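Cell growth measured by CellTiter-Glo luminescence after a minimum 48 h, 37 C compound exposure with 20 nM CPT in Tdp1-knockout DT40 cells stably expressing hTDP1, seeded 400/well; qHTS titration format.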
HT1080 IDH1KD tx: HT-1080 IDH1 knockdown cell toxicity (counter line) | HT-1080 IDH1 knockdown viability, ATP luminescence, 48 h | Potency, µM (titrated, usually from 46.1 µM), without a hit: at the top dose activity, negative = toxicity, most hits filed as cytotoxic | hit rate 2% among 360,000 | AID 686971;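 also: potency is read from the fitted curve at half-maximal effect; 0% = DMSO wells and -100% = cell-free medium wells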
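After a 2 h attachment period, IDH1KD HT-1080 cells took pin-transferred compound for 48 h at 37 °C; ATP-based luminescence after 10 min room-temperature reagent incubation reported viability.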
HT1080NT lethal: kills 2HG-producing HT-1080-NT fibrosarcoma cells; Potency, µM (titrated, usually from 46.1 µM), for inactives: top-dose activity, negative = less viability, usual class: cytotoxic; hit rate 1.6% among 360,000; HT-1080-NT fibrosarcoma viability, CellTiter-Glo ATP luminescence, 48 h;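 also: NT is the 2HG producing partner of a matched IDH1 knockdown line; potency is read from the fitted curve at half-maximal effect; 0% = DMSO-treated cells and -100% = media-only wells without cells; nearly all actives have a fitted effect of over 55% in size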
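Toxicity toward the 2HG-producing NT line was scored as %Activity, normalised to DMSO and no-cell wells, from CellTiter-Glo luminescence after 48 hours' treatment.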
ELG1 repair inh: blocks ELG1-dependent DNA repair in HEK293T cells | hit rate 2.3% among 330,000 | HEK293T ELG1-luciferase reporter, luminescence, 16 h; DNA damage induced by 5-fluorouridine | Potency, µM (highest dose often 46.1 µM), inactives show at the top dose activity change, negative = inhibition, usual class: inhibitors | AID 504467; also: potency is read from the fitted curve at half-maximal effect; nearly all actives have a fitted effect of over 55% in size
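Reporter activity after DNA damage by 5-fluorouridine is monitored. Compound-treated cells incubate 16 hr at 37 °C, then ONE-Glo is added for 30 min before luminescence reading.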
* marks the source's active call; other numbers are inactive results; ? = inconclusive; . = no result shown; ! = not confirmed by another sample; [ ] = another dose, or the depositor's remark. Unless noted, calls follow the shape of the dose curve; as a rule, active = well fitted curve in the direction sought with a large enough effect; inconclusive = small, poorly fitted or top-dose-only effect, or another doubt; inactive = no such curve, though single readings can be large; an effect the other way counts as inactive or inconclusive. Unless noted, % is scaled to controls: 0 for no effect and ±100 for the full control effect.

SMILES | IL-1B inflam inh | TDP1 cell noCPT | DT40 TDP1 CPT | HT1080 IDH1KD tx | HT1080NT lethal | ELG1 repair inh
C=CCNc1ncnc2c1[nH]c1ccc(C)cc12 | -101.5* | 20.6µM* | 29.1µM* | ? | ? | ?
O=C(NC1CCCCC1)C(c1cccnc1)N(CCc1ccccc1)C(=O)Cc1cccs1 (stereo unspecified) | 64.9 | 10.3µM* | ? | 1.2% | -0.4% | -7.1%
O=C(CSc1nnc2ccccn12)NNC(=O)c1cccc([N+](=O)[O-])c1 | 44.0 | 5.6% | 8.8% | 9.0% | 7.0% | 2.5%
CCc1ccc(C2CC(=O)Nc3c2c(C)nn3-c2nc(C)cc(C)n2)cc1 (stereo unspecified) | . | 20.6µM* | 20.6µM* | . | . | .
OCCN1CCN(c2ncnc3c2c(-c2ccccc2)cn3-c2ccc(Br)cc2)CC1 | -83.2* | ? | ? | 23.1µM* | 16.4µM* | -13.5%
COc1ccc2[nH]c3c(NCCC4=CCCCC4)ncnc3c2c1 | -105.1* | 2.91µM* | 2.59µM* | 16.4µM* | 29.1µM* | ?
Cc1cc(C(=O)CSc2nnc(Nc3ccccc3)s2)c(C)n1CC1CCCO1 (stereo unspecified) | ? | ? | 11.6µM* | -5.5% | 0.3% | 18.4µM*
CC1CCN(S(=O)(=O)c2ccc3[nH]c(=O)[nH]c3c2)CC1 | -11.0 | -14.8% | -0.1% | -10.6% | -5.3% | 21.9%
COc1ccc(C(=O)NCC(c2ccc3c(c2)OCO3)N2CCN(c3ccccc3F)CC2)cc1 (stereo unspecified) | . | 5.17µM* | 7.31µM* | . | . | .
COc1ccc(OC)c(CNn2c(-c3ccccc3F)nc3ccccc3c2=O)c1 | -1.0 | 18.4µM* | ? | -12.6% | -4.1% | ?
Cc1ccc(C(OCCN(C)C)c2cccc(C(F)(F)F)c2)cc1 (stereo unspecified) | -66.7* | 23.1µM* | 23.1µM* | -19.7% | -19.8% | 6.3%
CCOC(=O)C(NC(=O)c1ccccc1)(OCC1(CC)COC1)C(F)(F)F (stereo unspecified) | 12.1 | -9.1% | -3.4% | -3.1% | -0.9% | 7.6%
COc1cccc(-n2c(=O)c3sccc3n(Cc3cc(=O)n4cc(Cl)ccc4n3)c2=O)c1 | . | -6.1% | -7.5% | . | . | .
CC(=O)NO | 14.6 | 1.68µM*! | ? | 15.7% | 45.5% | .
COC(=O)c1ccc2nc(-c3cccc(Br)c3)c(Cc3ccsc3)n2c1 | 90.2 | ? | ? | -24.4% | -11.2% | .
COc1cc(Cl)c(C)cc1NC(=O)Cn1ncc2c([nH]c3ccccc32)c1=O | . | 1.3% | -8.2% | . | . | .
C[C@H]1O[C@@H](n2cc(F)c(=O)[nH]c2=O)[C@H](O)[C@@H]1O | 5.9 | ? | ? | -25.2% | -13.7% | -7.5%
CCOc1nc(N2CCCCC2)nc(-n2cc(-c3ccccc3)nn2)n1 | . | 18.4µM* | 16.4µM* | 22.8% | 21.2% | 0.0%
CCOc1ccc(S(=O)(=O)N(CC(=O)NCC2CCCO2)c2ccc(F)cc2)cc1 (stereo unspecified) | -0.2 | ? | -19.4% | -1.1% | -0.7% | 6.1%
COc1cc2nc(N3CCOCC3)nc(NC3CCN(C)CC3)c2cc1OC | . | 15.8µM* | 10µM* | -16.4% | 1.6% | .
CNC(=O)c1ccc(S(=O)(=O)c2ccc(Cl)cc2)c(NC(C)=O)c1 | 15.2 | 2.2% | -10.3% | -1.1% | 6.0% | -3.8%
Oc1c(CN2CCCCC2)cc(COCc2ccccc2)c2cccnc12 | -105.0* | 4.61µM* | 4.11µM* | 2.91µM* | 7.31µM* | -6.8%
Cc1ccc(NC(=O)C2CCCN(c3nc4ccccc4s3)C2)c(C)c1 (stereo unspecified) | . | -26.6% | -27.0% | . | . | .
Cc1cc(=O)n(Cc2cccc(F)c2)c2c1c(C)nn2-c1cccc(F)c1 | . | -0.7% | -12.9% | . | . | .
Cc1ccc(-c2csc(NC(=O)CSc3nnc4c(n3)[nH]c3ccccc34)n2)cc1 | -5.0 | 5.8µM* | 13µM* | 20.6µM* | 18.4µM* | ?
SMILES | IL-1B inflam inh | TDP1 cell noCPT | DT40 TDP1 CPT | HT1080 IDH1KD tx | HT1080NT lethal | ELG1 repair inh
Cc1ccc(N(CC(=O)NC2CCCC2)C(=O)CCC(=O)Nc2nccs2)c(C)c1 | -54.4* | ? | -6.9% | -13.8% | -11.4% | 1.7%
CCOc1ccc(-c2cnc3n2CCCCC3)cc1 | -17.7 | -25.5% | ? | 13.6% | 16.4% | -3.6%
COCCn1nnnc1C(c1ccc(OC)cc1)N1CCN(C(=O)c2ccco2)CC1 (stereo unspecified) | 4.0 | -4.6% | -0.2% | 18.2% | 15.7% | 1.1%
Cc1ccc(-n2[nH]c(C)c(C=Nc3cc(C)ccn3)c2=O)cc1 | 0.0 | ? | ? | 23.1µM* | 10.3µM* | 7.4%
O=C(Nc1ccc(F)cc1)C(c1ccccc1)N1CCN(c2ccncc2)CC1 (stereo unspecified) | -19.3 | ? | -0.3% | 3.4% | -19.9% | .
O=C(/C=C/c1ccccc1)Oc1cccc2cccnc12 | -2.0 | 8.2µM* | ? | 3.1% | 11.0% | -1.9%
Cc1ccc2c(c1)C(c1ccccc1)N(C(=O)c1ccccc1F)CC(=O)N2 (stereo unspecified) | . | ? | 18.4µM* | . | . | .
O=C(COC(=O)C1(c2ccc(F)cc2)CCCC1)NCc1ccco1 | 2.5 | -2.3% | 4.5% | 13.1% | -0.8% | -5.7%
Cc1cccc(C)c1NC(=O)c1oc2ccc3c(c2c1C)C(=O)CC(C)(C)O3 | . | ? | 16.4µM* | . | . | .
CN(CC(=O)Nc1ccncc1)S(=O)(=O)c1ccc(Br)cc1 | -6.7 | ? | ? | -24.1% | -15.1% | ?
O=C1CN(C(=O)c2ccccc2F)C(c2ccccc2)c2cc(Cl)ccc2N1 (stereo unspecified) | 0.9 | -28.1% | -23.2% | 2.2% | -1.7% | -18.6%
Cc1cccc(N(C)C(=O)CSc2nc3ncccc3o2)c1 | . | ? | -28.1% | . | . | .
CC1(Cc2ccc3ccccc3n2)C(=O)Nc2ccc(OC(F)(F)F)cc21 (stereo unspecified) | -4.1 | ? | ? | -17.8% | -19.4% | .
CCOc1ccc(NC(=O)CN(C)C(=O)C2CCN(C(=O)c3ccc(Cl)cc3)CC2)cc1OCC | -51.0* | -11.0% | -6.1% | -5.6% | -0.3% | 3.4%
Cc1cccc(C(=O)NC(=O)Nc2ccc(-n3nc(C(F)(F)F)cc3C(F)(F)F)cc2)c1 | . | -26.3% | -9.9% | . | . | .
COc1cccc2cc(C(=O)NCC3CCCO3)c(=O)oc12 (stereo unspecified) | -19.5 | -25.1% | -4.4% | 21.9% | 10.8% | ?
CCCCCCCCCCC[N+](C)(C)CC/C=C1/c2ccccc2Sc2ccc(Cl)cc21 | -67.0* | 2.59µM* | 5.8µM* | ? | ? | -15.6%
